Reference: PubChem BioAssay AID1159580 (chemical genetic matrix, 2015)
Several values for one entry are separate records, joined by “and”; a condition that tells them apart may be missing. Identical values can stand only once. Hit rate of the full screen: of about 5,500 compounds, about 2,000 (36%) were called active. Inconclusive results (about 18%) are left out. Rule as the data show it: active = normalized growth mostly below about 0.91 (no sharp cut-off); inconclusive = no clear call, values can overlap the other calls; inactive = mostly above about 0.92. This is one part of the list.

Assay: chemical genetic growth profiling, strain panel (AID 1159580);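 also: tested at 20 µM; growth read once vehicle control cultures reached saturation at 30 °C; 1 = growth at the plate median or of vehicle wells; lower values mean less growth of the strain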
Settings: S. cerevisiae deletion strains, growth OD

Measured: normalized growth

CC1(C)OC(=O)NC1=O
inactive: locus YAL021C, strain ccr4, active compounds read low 0.996 | locus YAL026C, strain drs2, active compounds read low 0.976 | locus YAL030W, strain snc1, active compounds read low 1.01 | locus YBL061C, strain skt5, active compounds read low 1.02 | locus YBR009C, strain hhf1, active compounds read low 1 | locus YBR021W, strain FUR4, active compounds read low 0.996 | locus YBR023C, strain chs3, active compounds read low 1.01 | locus YBR171W, strain sec66, active compounds read low 1.01 | locus YBR229C, strain ROT2, active compounds read low 0.984 | locus YBR231C, strain swc5, active compounds read low 1.04 | locus YBR279W, strain paf1, active compounds read low 1.01 | locus YCL011C, strain gbp2, active compounds read low 1 | locus YCL016C, strain dcc1, active compounds read low 1 | locus YCL029C, strain bik1, active compounds read low 0.969 | locus YCL069W, strain vba3, active compounds read low 1 | locus YCR088W, strain abp1, active compounds read low 0.994 | locus YDL005C, strain med2, active compounds read low 0.997 | locus YDL035C, strain GPR1, active compounds read low 1.04 | locus YDL040C, strain nat1, active compounds read low 1.01 | locus YDL074C, strain BRE1, active compounds read low 0.986 | locus YDL101C, strain DUN1, active compounds read low 0.981 | locus YDL134C, strain PPH21, active compounds read low 1.02 | locus YDL185W, strain tfp1, active compounds read low 0.979 | locus YDL192W, strain arf1, active compounds read low 0.985 | locus YDR001C, strain nth1, active compounds read low 0.992 | locus YDR069C, strain doa4, active compounds read low 1.03 | locus YDR101C, strain arx1, active compounds read low 1 | locus YDR137W, strain rgp1, active compounds read low 1 | locus YDR159W, strain sac3, active compounds read low 0.983 | locus YDR162C, strain NBP2, active compounds read low 1.01 | locus YDR195W, strain ref2 1.01 | locus YDR297W, strain sur2, active compounds read low 1.02 | locus YDR318W, strain mcm21, active compounds read low 0.98 | locus YDR334W, strain swr1, active compounds read low 0.993 | locus YDR335W, strain msn5, active compounds read low 1.02 | locus YDR388W, active compounds read low 0.98 | locus YDR392W, strain spt3, active compounds read low 0.944 | locus YDR502C, strain sam2, active compounds read low 0.994 | locus YEL003W, strain gim4, active compounds read low 1 | locus YEL037C, strain rad23, active compounds read low 0.992 | locus YEL061C, strain CIN8 (second series), active compounds read low 0.991 | locus YEL061C, strain CIN8, active compounds read low 0.991 | locus YER015W, strain faa2, active compounds read low 1.01 | locus YER016W, strain bim1, active compounds read low 1.01 | locus YER110C, active compounds read low 0.965 | locus YER111C, strain swi4, active compounds read low 0.993 | locus YER155C, strain BEM2 (second series), active compounds read low 0.972 | locus YER155C, strain BEM2, active compounds read low 0.994 | locus YER167W, strain BCK2, active compounds read low 0.997 | locus YFR010W, strain ubp6, active compounds read low 1.03 | locus YGL078C, strain dbp3, active compounds read low 0.975 | locus YGL086W, strain mad1, active compounds read low 1 | locus YGL167C, strain pmr1, active compounds read low 1.01 | locus YGL173C, strain kem1, active compounds read low 1.04 | locus YGL227W, strain vid30, active compounds read low 0.968 | locus YGL240W, strain doc1, active compounds read low 1.02 | locus YGL248W, strain PDE1, active compounds read low 0.985 | locus YGL253W, strain hxk2, active compounds read low 1.01 | locus YGR078C, strain PAC10, active compounds read low 0.992 | locus YGR135W, strain pre9, active compounds read low 0.958 | locus YGR252W, strain gcn5, active compounds read low 0.969 | locus YHR013C, strain ard1, active compounds read low 1.01 | locus YHR027C, strain rpn1, active compounds read low 1.01 | locus YHR030C, strain SLT2, active compounds read low 0.994 and 1.03 | locus YHR079C, strain IRE1 (second series), active compounds read low 0.983 | locus YHR079C, strain IRE1, active compounds read low 1.02 | locus YHR094C, strain hxt1, active compounds read low 0.972 | locus YHR129C, strain ARP1, active compounds read low 0.998 | locus YHR142W, strain chs7, active compounds read low 1 | locus YHR200W, strain rpn10, active compounds read low 0.981 | locus YIL066C, strain RNR3, active compounds read low 0.993 | locus YIL073C, strain SPO22, active compounds read low 0.952 | locus YIL125W, strain kgd1, active compounds read low 0.988 | locus YIR030C, strain dcg1, active compounds read low 0.972 | locus YJL092W, strain hpr5, active compounds read low 0.989 | locus YJL095W, strain BCK1 (second series), active compounds read low 1.01 | locus YJL095W, strain BCK1, active compounds read low 0.981 and 0.994 | locus YJL115W, strain asf1, active compounds read low 0.992 | locus YJL129C, strain trk1, active compounds read low 0.94 | locus YJL134W, strain LCB3, active compounds read low 0.992 | locus YJL154C, strain vps35, active compounds read low 0.995 | locus YJL164C, strain tpk1, active compounds read low 0.994 | locus YJL166W, strain qcr8, active compounds read low 1.03 | locus YJL168C, strain set2, active compounds read low 0.974 | locus YJL187C, strain SWE1 (second series), active compounds read low 0.98 | locus YJL187C, strain SWE1, active compounds read low 1.02 | locus YJR043C, strain POL32, active compounds read low 1.03 | locus YJR066W, strain TOR1, active compounds read low 0.957
